Assay results: ChEMBL document CHEMBL3988442, “University of Dundee, Small-Polar-MMV Screening Library” (2021)
About 13,000 (27%) of roughly 48,000 compounds showed an effect of 50% or more. Some of the results follow.

test system: Wolbachia pipientis; assay: Anti-Wolbachia Cell-Based Screen; type: functional; design: scale not given: in the data most compounds retested in dose-response had high values; conditions: 5 µM

SMILES | Percent Effect
Cc1cc(C)nc(N2CCC(c3cccc(CCC(=O)O)n3)CC2)n1 | 80.96%
Cc1cc(=O)n(CC(=O)Nc2cccc(Cl)c2)nc1C | -4.372%
Cc1nccn1-c1ccc(CNC(=O)c2ccc(O)nc2)cn1 | -3.999%
CSCCC(=O)NCc1cc2n(n1)CCN(C(=O)N(C)C)C2 | -0.4963%
Fc1cccc(Oc2ccc(CNCC3CNc4ccnn4C3)cn2)c1 (configuration not stated) | 5.815%
CC(C)(C)CNC[C@H]1Cn2c(-c3ccccc3)cnc2CO1 | -15.45%
COc1ccccc1OCC(=O)NS(=O)(=O)c1ccc(Cl)cc1F | 6.198%
O=C(Cn1ccc2c(Cl)cccc21)N[C@@H](C(=O)O)c1ccccc1 | 2.253%
CCC(NS(=O)(=O)c1ccc(C(=O)NC2CC2)cc1)c1ccnn1C (configuration not stated) | -9.031%
CCC(=O)Nc1ccc2c(c1)CN(C(=O)c1ccco1)CC2 | 20.51%
Cc1cc(N(C)C)nc(NC2CCc3nc(C)nn3C2)n1 (configuration not stated) | 0.6524%
O=C(N1CCOCC(O)C1)C1(c2ccc(Cl)cc2)CCC1 (configuration not stated) | -14.09%
Cc1ccc(C)c(CNC(=O)NC(C)(C(=O)O)c2ccco2)c1 (configuration not stated) | 3.789%
CN(C)c1ncc(CNC(=O)Nc2ccccc2C(F)(F)F)n1C | 9.124%
Cn1cc(CN2CCc3onc(COc4cccnc4)c3C2)cn1.O=C(O)C(F)(F)F.O=C(O)C(F)(F)F | -7.028%
COc1cccc(C(O)Cn2ncc3ncccc3c2=O)c1 (configuration not stated) | -14.22%
CCOCC1CN(CCOCc2ccccc2)Cc2c1cnn2C (configuration not stated) | -3.92%
Cc1nc(C(=O)NCc2ccc(N3CCNC(=O)C3)c(F)c2)cs1 | -8.487%
CN(CCO)CC1COCCN1C(=O)C1(c2cccs2)CCCC1.O=CO (configuration not stated) | 2.363%
CC(C)S(=O)(=O)N1CCCC(c2nnc(Cn3ccnc3)n2C)C1 (configuration not stated) | -6.159%
O=C(c1nc(=O)[nH][nH]1)N1CCCCCC1 | -25.91%
COc1ccc(Br)cc1CCC(=O)N1CCCC(O)C1 (configuration not stated) | -4.291%
CN(Cc1cccc2ncccc12)C(=O)CCn1ccc(=O)[nH]c1=O | 10.3%

SMILES | Percent Effect
O=C(N[C@@H]1CNCCC[C@H]1O)c1ccc(OCc2ccccc2)cc1 | -1.908%
O=S(=O)(c1c(F)cccc1F)N1CCC(Cn2cccn2)CC1 | 15.84%
CC(=O)N1CCC(c2ccnc(Nc3cc(C(F)(F)F)ccn3)n2)C1 (configuration not stated) | 158.6%
COCCc1noc(CN2CCCC(Cn3nc(C)nc3C)C2)n1 (configuration not stated) | 0.4033%
CCc1nc(C)sc1CN1CC[C@@](O)(CCOC)[C@H](C)C1 | 97.23%
CCC(CO)N(Cc1ccco1)C(=O)c1sccc1NC(C)=O (configuration not stated) | 21.44%
COCCNc1ccc(CNC(=O)C2COc3ccccc32)cc1 (configuration not stated) | -1.749%
COc1ccc(NC(=O)CSc2nc(C)c(C)c(C)c2C#N)cn1 | 14.78%
O=C(O)C(F)(F)F.O=C(O)C(F)(F)F.O[C@H]1CCN(Cc2ccoc2)[C@H]1Cc1cccnc1 | -11.6%
N#Cc1cccc(N2CCCC3(CN(C(=O)c4ccc[nH]4)CCO3)C2)c1 (configuration not stated) | -1.292%
O=C(c1cscn1)N1CCC(Cc2cnc3[nH]ccc3c2)C1 (configuration not stated) | 91.07%
CC(C)n1ccc(=O)nc1SC1CCN(c2ccccc2F)C1=O (configuration not stated) | -4.763%
COCCCNC(=O)Nc1cccc2ncccc12 | 3.143%
COc1cc(C)nc(N2CCN(C(=O)c3ccc[nH]3)CC2)n1 | 4.964%
CN(Cc1noc(C2CC2)n1)C1CCN(Cc2ccncc2)C1 (configuration not stated) | -0.4709%
O=C(C1CN(CC2CC2)CC12CCOCC2)N1CCCC1 (configuration not stated) | -4.912%
CCNC(=O)Cc1c(C)nc2c(c1C)c(=O)[nH]n2C | -13.5%
Cc1ccsc1C(=O)N1CCCN(Cc2cscn2)CC1 | 92.98%
CCn1nc(C)cc1C(=O)N1CC[C@H](OC)[C@H]2CN(CC3CC3)C[C@H]21.O=C(O)C(F)(F)F | 3.94%
Cc1cccc(NCCOc2cccc(C#N)c2)c1C(N)=O | -11.96%
Cc1ccc(C(=O)N2CCOCC2)cc1NCc1ccsc1 | -10.53%
O=C(O)C(F)(F)F.O=C(O)C(F)(F)F.c1ccc(CN2CCc3ncnc(C4CCOC4)c3CC2)nc1 (configuration not stated) | 3.596%
CCc1ncnc2c1CCN(CCOC)CC2.O=C(O)C(F)(F)F | 104.9%

SMILES | Percent Effect
Cc1nc2oc(C(=O)N3CCCC3)c(N)c2c2c1CCCC2 | 89.55%
Cc1nnc([C@@H]2C[C@H]3CN(C(=O)C4CC4)C[C@H]3O2)[nH]1 | -12.1%
CC(C)N1Cc2c(C(=O)N3CCN(C)CC3)nn(C)c2C1 | 107%
Cc1noc(C)c1CN1CCn2cc(CNC(=O)C3CCC3)nc2C1.O=C(O)C(F)(F)F | -7.774%
Cc1cc(C)n(C2CCN(S(C)(=O)=O)CC2)n1 | 88.3%
CC(C)n1cnnc1CN(C)C(=O)c1cc(COc2ccccc2)[nH]n1 | -4.684%
NC(=O)c1cccc(CC2CCN(C(=O)CO)C2)c1 (configuration not stated) | -21.34%
Cc1nn(C)cc1C1=NS(=O)(=O)N(C)C(C(=O)Nc2ccc(Cl)cc2)=C1 | 140.7%
O=C(CCC1CCCO1)N1CCc2nc(-c3cnccn3)nc(O)c2C1 (configuration not stated) | 116.1%
Cn1cccc1C(=O)N1CC2(CCN(C(=O)c3cccnc3)C2)C1.O=C(O)C(F)(F)F | 98.8%
COc1ccc(N(Cc2ccco2)C(=O)C2CCCO2)cc1F (configuration not stated) | 12.44%
CC(NC(=O)CN(C)S(C)(=O)=O)c1ccc(F)cc1 (configuration not stated) | -21.23%
CC(C)c1ncncc1C(=O)N1CCN(Cc2cccnc2)CC1 | 115.2%
Cc1ccc(NC2CCN(C(=O)CCCn3ccnc3C)CC2)nn1 | 100.9%
CN(Cc1cnn(C)c1)Cc1nc(Cc2cccc(Cl)c2)no1 | 5.655%
CN1C[C@@H]2CN(C(=O)NCc3cccc(F)c3)CCC[C@]2(C(=O)O)C1.O=C(O)C(F)(F)F | -0.5828%
O=C(CCc1ccsc1)N1CCC(Nc2cccnn2)CC1 | 87.13%
Cc1nc(C)n(C2CCCN(C(=O)c3cc(C(N)=O)cs3)C2)n1 (configuration not stated) | 0.8263%
Cc1ccsc1[C@@H]1CCN(C(=O)CCCn2cncn2)C[C@H]1O | 10.3%
CN(C)S(=O)(=O)c1ccc(CN2CCCC2c2ccccc2)o1 (configuration not stated) | 8.974%
Cc1cc(-c2ccc(=O)n(C3CCN(S(=O)(=O)N(C)C)CC3)n2)c(C)o1 | 95.62%
